# From PubChem BioAssay (EPA / NIEHS)
# Inconclusive results are not listed. Calls of active or inactive are those of the source. Rule for the calls, unless noted: active = hit-call score of the fitted dose curve at least 0.9, where 1 is the maximum; inconclusive = response in the unintended direction; inactive = score below 0.9.
# Experiments:
# [1] = target: Oxysterols receptor LXR-alpha (Homo sapiens) (UniProt Q13133); experiment: ATG_LXRa_TRANS: Attagene TRANS-FACTORIAL HepG2 Assay for human Liver X Receptor alpha (LXRa) (AID 2282980); conditions: HepG2 Attagene TRANS reporter, LXRa transactivation
# Method in brief: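 Transfect HepG2 with GAL4-UAS multiplex reporter constructs (TRANS format, chimeric receptor-GAL4); treat 24 h; extract RNA, reverse-transcribe, PCR-amplify, FAM-label, HpaI-digest; resolve fragments by capillary electrophoresis. Upward response vs DMSO.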
# [2] = target: Oxysterols receptor LXR-beta (Homo sapiens) (UniProt P55055); experiment: ATG_LXRb_TRANS: Attagene TRANS-FACTORIAL HepG2 Assay for human Liver X Receptor beta (LXRb) (AID 2282981); conditions: HepG2 Attagene TRANS GAL4-LXRb reporter, mRNA
# Method in brief: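 After 24 h of chemical treatment, transfected HepG2 cells yield total RNA; reporter cDNA is PCR-amplified, FAM-labelled, HpaI-cut and run on capillary electrophoresis. Signal reflects chimeric LXRb-Gal4 activity on GAL4-UAS reporters.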
# [3] = ATG_M_06_TRANS: Attagene TRANS-FACTORIAL HepG2 Assay for M06 Transcription Factor (Internal Marker) (AID 2282983); conditions: HepG2 Attagene TRANS M06 internal marker reporter;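 note: reporter transcript level by RT-PCR then capillary electrophoresis fluorescence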
# Method in brief: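 Background control endpoint: reporter mRNA from transiently transfected HepG2 after 24 h dosing, detected by RT-PCR with capillary electrophoresis fluorescence. Analysed for gain versus DMSO.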
# [4] = ATG_M_32_TRANS: Attagene TRANS-FACTORIAL HepG2 Assay for M32 Transcription Factor (Internal Marker) (AID 2282984); conditions: HepG2 Attagene TRANS M32 internal marker reporter;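 note: transcript level of a background control reporter unit measured by RT-PCR and capillary electrophoresis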
# Method in brief: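 Cell-based TRANS-format assay in HepG2: exogenous chimeric GAL4 reporter units transiently expressed, compounds applied 24 h. Reporter mRNA detected by RT-PCR plus capillary electrophoresis; this readout is an internal background marker.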
# [5] = target: Nuclear receptor subfamily 4 group A member 2 (Homo sapiens) (UniProt P43354); experiment: ATG_NURR1_TRANS: Attagene TRANS-FACTORIAL HepG2 Assay for human Nuclear Receptor Related Protein 1 (NURR1) (AID 2282985); conditions: HepG2 Attagene TRANS reporter, mRNA readout
# Method in brief: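 Measures transcriptional activation by an exogenous NR-Gal4 chimera in transfected HepG2 liver cells. After 24 h, reporter RNA is reverse-transcribed, amplified and resolved by capillary electrophoresis; DMSO defines baseline.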
# [6] = target: Transcriptional activator Myb (Homo sapiens) (UniProt P10242); experiment: ATG_Myb_CIS: Attagene CIS-FACTORIAL HepG2 Assay for human Myeloblastosis (Myb) Proto-Oncogene Transcription Factor (AID 2282986; active = hit-call score of the fitted dose curve at least 0.9, where 1 is the maximum; inactive = score below 0.9); conditions: HepG2 Attagene CIS-FACTORIAL Myb reporter transcription; actives raise or lower the signal
# Method in brief: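 Endogenous transcription factor activity at a Myb-responsive cis element is reported in human liver HepG2 cells after 24 h chemical treatment. Reporter mRNA is detected by RT-PCR and capillary electrophoresis fluorescence, with DMSO as baseline.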
# [7] = target: Nuclear respiratory factor 1 (Homo sapiens) (UniProt Q16656); experiment: ATG_NRF1_CIS: Attagene CIS-FACTORIAL HepG2 Assay for human Nuclear Respiratory Factor 1 (NRF1) Orphan Gene (AID 2282987; active = hit-call score of the fitted dose curve at least 0.9, where 1 is the maximum; inactive = score below 0.9); conditions: HepG2 NRF1 cis-element reporter, Attagene multiplex; actives raise or lower the signal
# Method in brief: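 Human hepatoma HepG2 cells carrying transfected promoter-regulated reporter units were incubated with test chemicals for 24 h. Reporter transcripts were measured by RT-PCR plus capillary electrophoresis, and endpoints derived by bidirectional fitting with DMSO as baseline.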
# [8] = ATG_NFI_CIS: Attagene CIS-FACTORIAL HepG2 Assay for human Nuclear Factor I (NFI) (AID 2282989; active = hit-call score of the fitted dose curve at least 0.9, where 1 is the maximum; inactive = score below 0.9); conditions: HepG2 cis-regulatory reporter, NFI response element transcription; actives raise or lower the signal
# Method in brief: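 Endogenous TF activity in HepG2 cells transiently transfected with cis-element-driven multiplexed reporter units, read 24 h after dosing. Reporter mRNA quantified by RT-PCR, 6-FAM labelling, HpaI digestion and capillary electrophoresis; bidirectional fit versus DMSO.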
# [9] = target: Hepatocyte nuclear factor 4-alpha (Homo sapiens) (UniProt P41235); experiment: ATG_HNF4a_TRANS: Attagene TRANS-FACTORIAL HepG2 Assay for human Hepatocyte Nuclear Factor 4 alpha (HNF4a) (AID 2282982); conditions: HepG2 HNF4a transactivation reporter, mRNA readout
# Method in brief: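 Multiplexed reporter assay: transfected HepG2, 24 h exposure, total RNA → oligo(dT) RT → PCR → 6-FAM extension → HpaI digest → CE fluorescence. DMSO = negative control.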
# Sequence of Nuclear receptor subfamily 4 group A member 2 (Homo sapiens) (P43354 whole entry, looked up, the tested form may be a part): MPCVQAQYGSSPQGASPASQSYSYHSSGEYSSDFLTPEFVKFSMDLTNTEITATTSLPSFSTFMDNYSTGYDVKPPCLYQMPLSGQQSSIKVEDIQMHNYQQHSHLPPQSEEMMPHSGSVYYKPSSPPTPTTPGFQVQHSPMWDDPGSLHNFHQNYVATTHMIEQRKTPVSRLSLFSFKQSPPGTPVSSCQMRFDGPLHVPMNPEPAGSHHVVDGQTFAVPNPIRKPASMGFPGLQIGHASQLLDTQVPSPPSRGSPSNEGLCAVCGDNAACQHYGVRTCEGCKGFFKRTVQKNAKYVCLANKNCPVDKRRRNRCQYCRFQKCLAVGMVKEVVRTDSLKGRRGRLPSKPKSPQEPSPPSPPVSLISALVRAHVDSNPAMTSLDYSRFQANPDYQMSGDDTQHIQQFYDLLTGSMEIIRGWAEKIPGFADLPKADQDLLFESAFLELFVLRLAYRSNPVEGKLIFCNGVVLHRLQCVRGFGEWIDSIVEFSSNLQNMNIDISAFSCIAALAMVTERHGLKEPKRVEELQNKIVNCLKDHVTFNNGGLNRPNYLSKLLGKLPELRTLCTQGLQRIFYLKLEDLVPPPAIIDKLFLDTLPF
# Sequence of Oxysterols receptor LXR-alpha (Homo sapiens) (Q13133 whole entry, looked up, the tested form may be a part): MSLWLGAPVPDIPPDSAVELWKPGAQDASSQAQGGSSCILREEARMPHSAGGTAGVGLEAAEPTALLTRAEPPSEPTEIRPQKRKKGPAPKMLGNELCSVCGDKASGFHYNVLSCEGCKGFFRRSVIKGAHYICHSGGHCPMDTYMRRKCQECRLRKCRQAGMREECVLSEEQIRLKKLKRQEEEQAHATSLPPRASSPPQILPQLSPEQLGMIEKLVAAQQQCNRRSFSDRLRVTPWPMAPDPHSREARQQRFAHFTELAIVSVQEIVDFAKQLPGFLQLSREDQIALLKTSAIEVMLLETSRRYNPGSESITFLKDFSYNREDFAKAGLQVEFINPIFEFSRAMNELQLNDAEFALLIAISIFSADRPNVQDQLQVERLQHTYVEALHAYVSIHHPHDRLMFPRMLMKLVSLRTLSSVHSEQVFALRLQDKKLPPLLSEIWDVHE
# Sequence of Nuclear respiratory factor 1 (Homo sapiens) (Q16656 whole entry, looked up): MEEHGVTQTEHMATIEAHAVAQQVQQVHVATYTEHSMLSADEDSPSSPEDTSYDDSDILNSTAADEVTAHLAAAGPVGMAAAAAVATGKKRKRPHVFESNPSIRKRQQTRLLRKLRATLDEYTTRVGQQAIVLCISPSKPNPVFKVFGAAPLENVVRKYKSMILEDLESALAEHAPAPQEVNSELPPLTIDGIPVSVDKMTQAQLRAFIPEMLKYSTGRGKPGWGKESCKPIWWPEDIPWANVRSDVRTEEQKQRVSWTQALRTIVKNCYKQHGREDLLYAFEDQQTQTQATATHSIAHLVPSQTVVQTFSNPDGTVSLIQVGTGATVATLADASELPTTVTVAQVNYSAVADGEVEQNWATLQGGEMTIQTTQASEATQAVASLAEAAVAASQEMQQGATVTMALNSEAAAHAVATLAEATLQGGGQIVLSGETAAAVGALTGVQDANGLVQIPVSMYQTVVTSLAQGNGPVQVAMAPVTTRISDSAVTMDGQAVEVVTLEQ
# Sequence of Hepatocyte nuclear factor 4-alpha (Homo sapiens) (P41235 whole entry, looked up): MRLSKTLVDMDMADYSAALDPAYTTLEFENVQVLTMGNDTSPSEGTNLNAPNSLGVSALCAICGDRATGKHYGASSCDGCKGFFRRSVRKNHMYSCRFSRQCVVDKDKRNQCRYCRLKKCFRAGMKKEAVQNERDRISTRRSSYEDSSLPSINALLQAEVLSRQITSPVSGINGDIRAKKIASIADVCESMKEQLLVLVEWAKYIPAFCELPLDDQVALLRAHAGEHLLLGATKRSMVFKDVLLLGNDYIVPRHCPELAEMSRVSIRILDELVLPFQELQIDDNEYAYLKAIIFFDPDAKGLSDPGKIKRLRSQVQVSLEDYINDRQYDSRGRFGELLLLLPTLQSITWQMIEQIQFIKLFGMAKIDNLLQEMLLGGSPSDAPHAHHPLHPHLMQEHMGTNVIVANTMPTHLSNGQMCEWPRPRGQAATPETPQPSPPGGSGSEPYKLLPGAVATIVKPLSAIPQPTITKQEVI
# Sequence of Transcriptional activator Myb (Homo sapiens) (P10242 whole entry, looked up): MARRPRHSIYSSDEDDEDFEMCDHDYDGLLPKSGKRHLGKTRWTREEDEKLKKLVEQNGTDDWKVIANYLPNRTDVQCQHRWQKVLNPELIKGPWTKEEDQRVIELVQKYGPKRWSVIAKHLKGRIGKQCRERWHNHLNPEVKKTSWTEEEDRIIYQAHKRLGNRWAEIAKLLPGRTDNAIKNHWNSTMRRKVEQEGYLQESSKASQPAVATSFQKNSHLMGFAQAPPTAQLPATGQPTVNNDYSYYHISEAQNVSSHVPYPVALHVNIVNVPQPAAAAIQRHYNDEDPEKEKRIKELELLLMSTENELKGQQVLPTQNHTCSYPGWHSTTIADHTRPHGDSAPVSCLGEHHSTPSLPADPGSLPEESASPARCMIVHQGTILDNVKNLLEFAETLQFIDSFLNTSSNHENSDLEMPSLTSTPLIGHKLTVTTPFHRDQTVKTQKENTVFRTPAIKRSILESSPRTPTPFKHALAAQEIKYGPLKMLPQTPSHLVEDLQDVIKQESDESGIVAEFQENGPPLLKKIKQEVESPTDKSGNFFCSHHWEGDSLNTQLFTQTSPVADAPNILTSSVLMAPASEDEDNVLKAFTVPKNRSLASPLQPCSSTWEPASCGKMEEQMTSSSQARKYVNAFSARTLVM
# Sequence of Oxysterols receptor LXR-beta (Homo sapiens) (P55055 whole entry, looked up, the tested form may be a part): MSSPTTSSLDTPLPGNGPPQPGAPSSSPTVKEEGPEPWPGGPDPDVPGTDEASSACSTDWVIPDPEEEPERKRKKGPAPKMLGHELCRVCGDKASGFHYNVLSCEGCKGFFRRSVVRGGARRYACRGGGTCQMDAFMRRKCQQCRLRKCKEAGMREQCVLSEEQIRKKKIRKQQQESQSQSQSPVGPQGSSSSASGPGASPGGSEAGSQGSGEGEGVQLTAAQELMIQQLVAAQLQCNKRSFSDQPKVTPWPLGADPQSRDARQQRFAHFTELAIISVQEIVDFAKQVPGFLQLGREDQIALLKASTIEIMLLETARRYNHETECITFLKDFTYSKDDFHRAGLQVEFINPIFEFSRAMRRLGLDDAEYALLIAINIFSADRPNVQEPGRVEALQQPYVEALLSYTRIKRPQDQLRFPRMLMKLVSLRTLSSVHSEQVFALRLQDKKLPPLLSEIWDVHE
smiles,measurement,setting,value
CC(C)(C)c1cc(O)c(C(C)(C)C)cc1O,outcome,[1],inactive
same,outcome,[2],inactive
same,outcome,[3],inactive
same,outcome,[4],inactive
same,outcome,[5],inactive
same,outcome,[6],inactive
same,AC50,[7],162 µM (active)
same,AC50,[8],30.6 µM (active)
CC(=O)Oc1ccccc1C(=O)O,AC50,[1],71.6 µM (active)
same,AC50,[2],100 µM (active)
same,outcome,[9],inactive
same,outcome,[3],inactive
same,AC50,[5],100 µM (active)
same,outcome,[6],inactive
same,outcome,[8],inactive
COCCOC[C@H](CC1(C(=O)NC2CCC(C(=O)O)CC2)CCCC1)C(=O)Oc1ccc2c(c1)CCC2 (stereo not given in full),outcome,[2],inactive
same,outcome,[3],inactive
same,outcome,[5],inactive
same,outcome,[6],inactive
same,outcome,[8],inactive
Cc1ccc(Cl)cc1,outcome,[2],inactive
same,outcome,[9],inactive
same,outcome,[3],inactive
same,outcome,[4],inactive
same,outcome,[5],inactive
same,outcome,[6],inactive
same,outcome,[8],inactive
CCCCCC(=O)O,outcome,[2],inactive
same,outcome,[9],inactive
same,outcome,[3],inactive
same,outcome,[5],inactive
same,outcome,[6],inactive
same,outcome,[7],inactive
same,outcome,[8],inactive
CCCCCCCC=O,outcome,[2],inactive
same,outcome,[9],inactive
same,outcome,[3],inactive
same,outcome,[5],inactive
same,outcome,[6],inactive
same,outcome,[8],inactive
COc1cccc2c1C(=O)c1c(O)c3c(c(O)c1C2=O)C[C@@](O)(C(=O)CO)C[C@@H]3O[C@H]1C[C@H](N)[C@H](O)[C@H](C)O1,outcome,[1],inactive
same,outcome,[2],inactive
same,outcome,[6],inactive
same,outcome,[8],inactive
Oc1ccc2ccccc2c1N=Nc1ccccc1,outcome,[1],inactive
same,outcome,[2],inactive
same,outcome,[9],inactive
same,outcome,[3],inactive
same,outcome,[5],inactive
same,outcome,[6],inactive
same,outcome,[7],inactive
same,outcome,[8],inactive
NCC1(Cc2noc(=O)[nH]2)CCCCC1,outcome,[1],inactive
same,outcome,[3],inactive
same,outcome,[5],inactive
same,outcome,[6],inactive
same,outcome,[7],inactive
same,outcome,[8],inactive
Cc1ccc(C(C)C)c(O)c1,outcome,[2],inactive
same,outcome,[9],inactive
same,outcome,[3],inactive
same,outcome,[5],inactive
same,outcome,[6],inactive
same,outcome,[8],inactive
COC(=O)c1ccc(O)cc1,outcome,[1],inactive
same,outcome,[2],inactive
same,outcome,[3],inactive
same,outcome,[4],inactive
same,outcome,[5],inactive
same,outcome,[6],inactive
same,outcome,[8],inactive
CC(=O)OCCOCCOCCOC(C)=O,outcome,[2],inactive
same,outcome,[3],inactive
same,outcome,[6],inactive
same,outcome,[8],inactive
O=c1c(O)c(-c2ccc(O)c(O)c2)oc2cc(O)cc(O)c12,outcome,[1],inactive
same,outcome,[2],inactive
same,outcome,[4],inactive
same,outcome,[5],inactive
same,outcome,[6],inactive
same,outcome,[7],inactive
same,outcome,[8],inactive
Nc1ccccc1N,outcome,[1],inactive
same,outcome,[2],inactive
same,outcome,[9],inactive
same,outcome,[3],inactive
same,outcome,[4],inactive
same,outcome,[6],inactive
same,AC50,[8],46.1 µM (active)
CCCCCCCCCCCCCO,outcome,[2],inactive
same,outcome,[9],inactive
same,outcome,[3],inactive
same,outcome,[4],inactive
same,AC50,[6],34.3 µM (active)
same,outcome,[8],inactive
CN1CCCC1=O,outcome,[1],inactive
same,outcome,[2],inactive
same,outcome,[3],inactive
same,outcome,[5],inactive
same,outcome,[6],inactive
same,outcome,[8],inactive
CCNc1cccc(C)c1,outcome,[1],inactive
same,outcome,[2],inactive
same,outcome,[3],inactive
same,outcome,[5],inactive
same,outcome,[6],inactive
same,outcome,[7],inactive
same,outcome,[8],inactive
CC1=C(/C=C/C(C)=C/C=C/C(C)=C/CO)C(C)(C)CCC1,outcome,[2],inactive
same,outcome,[3],inactive
same,outcome,[4],inactive
same,AC50,[5],2.86 µM (active)
same,outcome,[6],inactive
same,outcome,[7],inactive
same,outcome,[8],inactive
c1cc(-c2ccncc2)ccn1,outcome,[1],inactive
same,outcome,[9],inactive
same,outcome,[5],inactive
same,outcome,[6],inactive
same,outcome,[7],inactive
same,outcome,[8],inactive
CCOc1ccc2c(c1)C(C)=CC(C)(C)N2,AC50,[1],38.2 µM (active)
same,outcome,[2],inactive
same,outcome,[9],inactive
same,outcome,[4],inactive
same,AC50,[5],124 µM (active)
same,AC50,[6],183 µM (active)
same,AC50,[8],166 µM (active)
CCCCN(CCCC)CCCC,outcome,[9],inactive
same,outcome,[3],inactive
same,outcome,[4],inactive
same,outcome,[5],inactive
same,outcome,[6],inactive
same,outcome,[7],inactive
same,outcome,[8],inactive
CC(=O)OC/C=C(\C)CCC=C(C)C,outcome,[4],inactive
same,outcome,[6],inactive
same,outcome,[7],inactive
same,outcome,[8],inactive
CCCCOC(=O)CCCCCCCCC(=O)OCCCC,outcome,[9],inactive
same,outcome,[6],inactive
same,outcome,[8],inactive
O=c1[nH]cc(F)c(=O)[nH]1,outcome,[4],inactive
same,outcome,[5],inactive
same,outcome,[6],inactive
same,outcome,[8],inactive
C[C@]12C=CC(=O)C=C1CC[C@@H]1[C@@H]2C(=O)C[C@@]2(C)[C@H]1CC[C@]2(O)C(=O)CO,outcome,[2],inactive
same,outcome,[3],inactive
same,outcome,[6],inactive
same,outcome,[8],inactive
NCCO,outcome,[2],inactive
same,outcome,[5],inactive
same,outcome,[6],inactive
same,outcome,[8],inactive
C=CCc1ccc(O)c(OC)c1,outcome,[6],inactive
same,outcome,[8],inactive
Cc1cccc(Nc2cc(Cl)nc(SCC(=O)O)n2)c1C,outcome,[3],inactive
same,outcome,[6],inactive
same,outcome,[8],inactive
CCCCCCCCCCO,outcome,[9],inactive
same,outcome,[3],inactive
same,outcome,[6],inactive
same,outcome,[7],inactive
same,outcome,[8],inactive
CCCCCCCCCCCCCCCCCC(=O)O,outcome,[6],inactive
same,outcome,[8],inactive
CCCc1cc(=O)[nH]c(=S)[nH]1,outcome,[9],inactive
same,outcome,[3],inactive
same,outcome,[4],inactive
same,outcome,[5],inactive
same,outcome,[6],inactive
same,outcome,[8],inactive
CCCCCCCCCCC,outcome,[9],inactive
same,outcome,[3],inactive
same,outcome,[6],inactive
same,outcome,[7],inactive
same,outcome,[8],inactive
Cc1cccc(C)c1O,outcome,[3],inactive
same,outcome,[4],inactive
same,outcome,[5],inactive
same,outcome,[6],inactive
same,outcome,[8],inactive
Cc1ccc(C)c(C)c1,outcome,[5],inactive
same,outcome,[6],inactive
same,outcome,[8],inactive
Cc1ccc(C)c(O)c1C,outcome,[9],inactive
same,outcome,[3],inactive
same,outcome,[6],inactive
same,outcome,[8],inactive
O=C(O)Cc1ccccc1Nc1c(Cl)cccc1Cl,outcome,[4],inactive
same,outcome,[5],inactive
same,outcome,[6],inactive
same,outcome,[7],inactive
same,outcome,[8],inactive
Oc1ccc2c(c1)OC[C@@H](N1CCC(O)(c3ccc(F)cc3)CC1)[C@H]2O,outcome,[9],inactive
same,outcome,[3],inactive
same,outcome,[5],inactive
same,outcome,[6],inactive
same,outcome,[7],inactive
same,outcome,[8],inactive
COc1ccc(S(=O)(=O)N2C(=O)[C@@](c3ccccc3OC)(N3C[C@H](O)C[C@H]3C(=O)N(C)C)c3cc(Cl)ccc32)c(OC)c1,outcome,[5],inactive
same,AC50,[6],163 µM (active)
same,outcome,[7],inactive
same,outcome,[8],inactive
Cc1cccc([N+](=O)[O-])c1C,outcome,[3],inactive
same,outcome,[4],inactive
same,outcome,[5],inactive
same,outcome,[6],inactive
same,outcome,[8],inactive
CNCc1cc(F)ccc1Oc1ccc(Cl)c(Cl)c1,outcome,[9],inactive
same,outcome,[3],inactive
same,outcome,[6],inactive
same,outcome,[7],inactive
same,outcome,[8],inactive
Clc1cc(Cl)c(Cl)cc1Cl,outcome,[9],inactive
same,outcome,[3],inactive
same,outcome,[5],inactive
same,outcome,[6],inactive
same,outcome,[8],inactive
O=C(N[C@@H](Cc1ccccc1)[C@@H](O)C(=O)N1C[C@@H](O)[C@@H](O)C1)c1cc2cc(Cl)ccc2[nH]1,outcome,[3],inactive
same,outcome,[4],inactive
same,outcome,[6],inactive
same,outcome,[7],inactive
same,outcome,[8],inactive
CC(=O)C(C)=CC1C(C)=CCCC1(C)C (stereo not given),outcome,[3],inactive
same,outcome,[4],inactive
same,outcome,[5],inactive
same,outcome,[6],inactive
same,outcome,[7],inactive
same,outcome,[8],inactive
Cc1ccc2ncccc2c1,outcome,[3],inactive
same,outcome,[6],inactive
same,outcome,[7],inactive
same,outcome,[8],inactive
CCCCCCC(=O)OCC,outcome,[9],inactive
same,outcome,[3],inactive
same,outcome,[4],inactive
same,outcome,[5],inactive
same,outcome,[6],inactive
same,outcome,[7],inactive
same,outcome,[8],inactive
Cc1ccc(N(C)C)cc1,outcome,[9],inactive
same,outcome,[3],inactive
same,outcome,[4],inactive
same,outcome,[6],inactive
same,outcome,[7],inactive
same,outcome,[8],inactive
CC=Cc1ccc(O)c(OC)c1,outcome,[3],inactive
same,outcome,[5],inactive
same,outcome,[6],inactive
same,outcome,[7],inactive
same,outcome,[8],inactive
CCOC(=O)CCC(=O)OCC,outcome,[3],inactive
same,outcome,[6],inactive
same,outcome,[7],inactive
same,outcome,[8],inactive
Cc1oc(-c2ccccc2)nc1CCOc1cccc2c1ccn2CCC(=O)O,outcome,[2],inactive
same,outcome,[4],inactive
same,outcome,[5],inactive
same,outcome,[6],inactive
same,outcome,[7],inactive
same,outcome,[8],inactive
